In the library only some 4.7% were active in any assay of this set; here they are far more common.
D1 potentiator – enhances dopamine response at the human D1 receptor | P21728 | HEK293 TREx D1 cells, calcium flux, dopamine EC20 potentiation | potentiation, % at 10 µM | 0.036% of 360,000 active | AID 504651; in the data active means potentiation above about 30%
Target sequence (P21728 whole entry, looked up): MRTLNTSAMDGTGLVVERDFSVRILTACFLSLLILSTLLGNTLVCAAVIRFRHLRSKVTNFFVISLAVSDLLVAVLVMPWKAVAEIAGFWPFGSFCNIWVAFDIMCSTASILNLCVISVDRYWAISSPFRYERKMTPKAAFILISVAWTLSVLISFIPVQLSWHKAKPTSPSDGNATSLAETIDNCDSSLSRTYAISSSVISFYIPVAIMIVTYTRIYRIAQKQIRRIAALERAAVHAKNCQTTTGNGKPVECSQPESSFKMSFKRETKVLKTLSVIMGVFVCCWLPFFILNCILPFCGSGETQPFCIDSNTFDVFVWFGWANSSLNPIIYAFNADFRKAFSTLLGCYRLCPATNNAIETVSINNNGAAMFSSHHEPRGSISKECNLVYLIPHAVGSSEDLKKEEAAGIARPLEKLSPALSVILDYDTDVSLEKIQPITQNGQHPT
D1 antag – human D1 dopamine receptor antagonism; P21728; HEK293 TREx D1 cells, calcium flux, dopamine EC80; hits give low values; activity change, negative = inhibition, % at 10 µM; 3.2% of 360,000 active; in the data active means activity change below about -30%
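Kinetic fluorescence of a calcium dye serves as the read-out. D1-expressing Hek293 Trex cells, induced overnight at 30 C, are exposed to compound for 180 s before an EC80 dopamine addition, then read 180 s further.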
TRHR PAM – allosteric enhancers of human TRH receptor | TRHR cells, fluo-8 calcium fluorescence, EC20 TRH enhancement | 0.66% of 360,000 active | P34981 | enhancement, % at 2 µM; in the data active means enhancement above about 30%
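Enhancer read-out: after compound pinning and an initial kinetic agonist-mode read, an EC20 of TRH (10 nM final) was injected and fluo-8 calcium signal (Ex 480/Em 530) followed at 1 s/cycle for 100 cycles in TRHR-expressing cells.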
D1 agonist – agonists of human D1 dopamine receptor | P21728 | HEK293 T-REx D1 cells, calcium flux, agonist mode | activation, % at 2 µM | 1% of 360,000 active | AID 504660
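Inducible HEK293 T-REx D1 cells, force-coupled to calcium signalling, were plated at 4000 cells/well with tetracycline and held overnight at 30 C. After no-wash calcium dye loading, compound-evoked calcium rise over 180 s flagged agonists.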
TRHR ag – agonists of human TRH receptor; P34981; TRHR cells, calcium flux fluo-8, FDSS agonist mode; activation, % at 2 µM; 0.18% of 360,000 active
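Agonist-mode FDSS calcium read (Ex 480/Em 530, 1 s cycles) in 1536-well TRHR cells with fluo-8 dye, after 10-cycle baseline and 23 nL compound addition; TRH at EC20 (10 nM final) added afterwards for the enhancer phase.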
Large screens that a line does not name were inactive; ! = not active in a repeat. Unless noted, no stated cut-off is given here; in the data, active means activation above about 30%; inactive means the rest.

Cc1cc(C(=O)N(C)C2CCCCC2)no1	none
CCC(C)NC(=O)c1ccc(NS(=O)(=O)c2ccc3[nH]c(=O)[nH]c3c2)cc1 (stereo unspecified)	D1 antag -33
CCOc1ccc(CN2C(=O)c3ccccc3C2C(=O)NCCc2ccc(OC)c(OC)c2)cc1 (stereo unspecified)	none
CN(CC(=O)Nc1cc(S(=O)(=O)N2CCCC2)ccc1Cl)Cc1ccc2c(c1)OCO2	D1 antag -37
O=c1oc2c3c(ccc2c2ccccc12)OCN(Cc1ccccc1Cl)C3	none
Cn1c(=O)c2sccc2n2c(CCC(=O)NCc3ccc(F)cc3)nnc12	none
CCOCCCNC(=O)C(Cc1ccccc1)NS(=O)(=O)c1ccc2c(c1)c(=O)n(C)c(=O)n2C (stereo unspecified)	none
CC(OC(=O)CCc1ccccc1)C(=O)Nc1ccc(Cl)cn1 (stereo unspecified)	none
Cc1ccc(S(=O)(=O)N2CCCC2CNC(=O)c2ccc3c(c2)OCO3)cc1 (stereo unspecified)	none
COc1cc(C)ccc1OCCOCCOc1ccc([N+](=O)[O-])cc1	D1 agonist 31
O=C(NCCc1ccc(Cl)cc1)C1CCN(Cc2cc3ccccc3n2Cc2ccccc2)CC1	none
O=C(c1cccc([N+](=O)[O-])c1)N1c2nc(-c3ccco3)nn2C2(CCCCC2)[C@@H]2CCCC[C@@H]21	none
CCCN(Cc1cccs1)C(=O)Nc1ccc(Br)cc1F	none
O=C(Nc1nnc(SCC(=O)N2CCOCC2)s1)C1CC(=O)N(c2ccc(F)cc2)C1 (stereo unspecified)	D1 antag -47.5
Cc1ccc(OCCCCn2cnc3ccccc32)cc1	D1 antag -37
Cc1ccc(-n2nnnc2CNC(=O)C2CC(=O)N(c3ccc(F)cc3)C2)cc1C (stereo unspecified)	none
Cc1onc(-c2ccccc2)c1C(=O)OCC(=O)Nc1ccccc1	none
Cc1ccc2c(c1)c1c3n2CCN(C(=O)CN2CCN(C)CC2)C3CCC1 (stereo unspecified)	none
O=[N+]([O-])c1ccc(NC(=S)NCc2ccc(F)cc2)cc1	D1 antag -35
CCN(CCCNC(=O)c1cc2c(=O)[nH]c3ccc(C)cc3c2s1)Cc1ccccc1	none
COc1ccc(CC(=O)OCC(=O)Nc2cccc(C(C)=O)c2)cc1OC	none
CC1=NN(c2ccccc2)C(=O)/C1=C\C=C1/N(C)c2ccccc2C1(C)C	D1 agonist 68.0
CCC1(CC)NC(=S)N(Nc2ccccc2)C1=O	D1 antag -33
C/C(=N/NC(=O)c1ccc(Br)o1)c1cccs1	none
COCCn1c(COc2cccc(OC)c2)nnc1SCC(=O)NC1CCCC1	none
COc1ccc(OC)c(NC(=O)CCN2CCN(c3ccccc3OC)CC2)c1	D1 antag -64
COc1ccc(NC(=O)CCN2CCN(c3ccccc3F)CC2)c(OC)c1	D1 antag -36
COc1ccccc1N(C)S(=O)(=O)c1ccc(C(=O)Nc2nccs2)cc1	D1 antag -66
Cc1ccc(Sc2ccc(NC(=O)CCl)cc2)c(C)c1	D1 antag -73.1
CCC1CCCCN1C(=O)c1cc2c(=O)n3cccc(C)c3nc2s1 (stereo unspecified)	TRHR PAM 39
Cc1ccc(-c2nnc(SCC(=O)NC3CCCC3)nc2-c2ccc(C)cc2)cc1	none
Cc1ccc(CCNC(=O)CCS(=O)(=O)c2cc3c(cc2C)NC(=O)CO3)cc1	D1 antag -86.0!
CC1=CC(c2ccccc2)n2nnnc2N1 (stereo unspecified)	D1 antag -34.8
COc1ccc(C(OCC(O)CNCCc2ccc(S(N)(=O)=O)cc2)c2ccc(OC)cc2)cc1 (stereo unspecified)	none
Cc1ccnc(NS(=O)(=O)c2ccc(NC(=O)C3CC=CCC3C(=O)O)cc2)n1 (stereo unspecified)	D1 antag -89.2
CCCOc1ccc(CN(C(=O)c2cc(=O)c3ccc(C)cc3o2)C2CCS(=O)(=O)C2)cc1 (stereo unspecified)	none
C/C(=N/NC(=O)C1CCCC1)c1ccc(NC(=O)C(F)(F)F)cc1	none
CC(=O)c1ccc(N2CCN(C(=O)Nc3ccc(Cl)cc3)CC2)cc1	D1 antag -51
COc1ccc(C(=O)NC(Oc2ccccc2)C(Cl)(Cl)Cl)cc1 (stereo unspecified)	D1 antag -80.1

From PubChem BioAssay
